In the library only some 28% were active in any assay of this set; here they are far more common.
CYP2C19 act: cytochrome P450 2C19 (human) activation | P33261 | recombinant CYP2C19, luciferin-H EGE luminescence; stronger effect = higher value; 0 = fully inhibited enzyme, 1 = untreated enzyme | activation factor at 5 µM | 96,000 tested, under 10 active | AID 1025;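 active = activation factor of at least 2 at 5 µM in the primary screen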
CYP2C9 inhib: blocks human cytochrome P450 2C9 | P11712 | CYP2C9 Supersomes, luciferin-H conversion, luminescence | inhibition, % at 5 µM | actives 20% (n = 96,000) | AID 777;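 active = blocking of liver enzyme CYP2C9 beyond about 50% at 5 µM, limit read from the data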
Mac1 fbg inh: CD11b/CD18-fibrinogen binding inhibition | P05107+P11215 | K562 CD11b/CD18 adhesion to fibrinogen, ATPlite luminescence; Mn2+ added to activate the integrin | inhibition, % at 10 µM | actives 0.54% (n = 93,000) | AID 1497;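 active = primary inhibition of 50% or more at 10 µM, then 40% or more on retest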
Target sequence (P05107 whole entry, looked up, other chains not shown): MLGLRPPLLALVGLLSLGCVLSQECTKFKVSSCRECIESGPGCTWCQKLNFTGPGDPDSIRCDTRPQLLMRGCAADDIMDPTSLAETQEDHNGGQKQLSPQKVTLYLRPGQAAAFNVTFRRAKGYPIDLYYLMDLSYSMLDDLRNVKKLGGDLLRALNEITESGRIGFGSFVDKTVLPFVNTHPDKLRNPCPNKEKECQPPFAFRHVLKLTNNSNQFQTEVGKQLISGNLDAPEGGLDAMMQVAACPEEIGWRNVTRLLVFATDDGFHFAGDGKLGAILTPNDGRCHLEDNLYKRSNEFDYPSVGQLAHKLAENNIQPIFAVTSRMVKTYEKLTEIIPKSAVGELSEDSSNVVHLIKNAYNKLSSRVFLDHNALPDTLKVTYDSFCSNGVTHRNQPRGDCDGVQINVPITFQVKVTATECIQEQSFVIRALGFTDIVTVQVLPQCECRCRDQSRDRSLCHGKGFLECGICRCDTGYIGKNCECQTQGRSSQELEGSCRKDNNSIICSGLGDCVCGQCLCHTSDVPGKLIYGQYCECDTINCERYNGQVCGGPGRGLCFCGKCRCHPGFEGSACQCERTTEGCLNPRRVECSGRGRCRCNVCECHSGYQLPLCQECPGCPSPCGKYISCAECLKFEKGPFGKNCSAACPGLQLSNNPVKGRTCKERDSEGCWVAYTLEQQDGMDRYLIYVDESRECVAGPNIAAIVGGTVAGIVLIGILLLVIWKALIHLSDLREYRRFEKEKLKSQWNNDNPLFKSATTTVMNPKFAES
CYP2C9 act: CYP2C9 (human) activation; recombinant CYP2C9, luciferin-H conversion, luminescence; stronger effect = higher value; factor 1 = untreated enzyme, 0 = blocked; activation factor at 5 µM; AID 1024; actives 1.4% (n = 96,000); P11712;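 active = activation factor of 2 or more for CYP2C9 at a 5 µM dose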
CYP2C19 inhib: inhibitors of human CYP2C19; P33261; AID 778; CYP2C19 Supersomes, luciferin-H EGE luminescence, 30 min; actives 21% (n = 96,000); inhibition, % at 5 µM;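 active = CYP2C19 inhibition above a set limit at 5 µM in the primary screen, cut at about 50% in these data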
CD11b adhes enh: enhancers of human CD11b/CD18 binding to fibrinogen; activation, % at 10 µM; actives 0.07% (n = 93,000); P05107+P11215; K562 CD11b/CD18 adhesion to fibrinogen, ATPlite luminescence;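 active = 10 µM primary screen giving 50% or more activity, confirmed by 40% or more on retest at that dose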
Numbers stand for hits; - = inactive; . = no result shown.

SMILES	CYP2C19 act	CYP2C9 inhib	Mac1 fbg inh	CYP2C9 act	CYP2C19 inhib	CD11b adhes enh
CCN(CC)S(=O)(=O)c1cc([N+](=O)[O-])ccc1NNC(=O)Nc1ccc(Cl)c(Cl)c1	-	74	99	-	-	-
COc1ccc2cc(CN(CCc3ccccc3)Cc3nnnn3CC3CCCO3)c(=O)[nH]c2c1 (stereo unspecified)	-	63	-	-	-	-
COC(=O)c1cn(C(C)C(=O)NCc2ccco2)c2ccccc12 (stereo unspecified)	-	-	-	-	59.3	-
CCn1c(COc2ccc(=O)n(-c3ccccc3)n2)nnc1SCc1ccccc1C	-	60.7	-	-	-	-
Cc1nnsc1C(=O)NC1CCCCC1	-	-	-	-	-	-
Cc1ccccc1OCCCCn1cnc2ccccc21	-	-	95	-	61	-
COc1cccc(C=Nc2ccccc2C(=O)Nc2nccs2)c1OC	-	-	-	-	-	-
Cn1c(=O)c2c3c(sc2n2c(SCC(N)=O)nnc12)CC(C(C)(C)C)CC3 (stereo unspecified)	-	-	-	-	58	-
CC1(C)CCCN(C(=O)N2c3ccccc3Sc3ccccc32)C1	-	-	.	-	-	.
CC1CN=C(N(Cc2ccccc2)C(=O)Nc2ccccc2)S1 (stereo unspecified)	-	-	-	-	-	-
Cc1ccc(NC(=O)CN(C)C(=O)CN2C(=O)NC(C)(c3ccccc3)C2=O)cc1 (stereo unspecified)	-	-	-	-	-	-
CN(c1ccc(Cl)cc1)c1cc(=O)n(C)c2ccccc12	-	97	-	-	100	-
CCCC(C)C(=O)Nc1nc(C)c(-c2csc(Nc3ccccc3OC)n2)s1 (stereo unspecified)	-	73.5	-	-	-	-
Cc1ccc(C(C(=O)NC2CCCC2)N(C(=O)c2csnn2)C2CCCC2)o1 (stereo unspecified)	-	-	-	-	64	-
COc1cccc(OC)c1NC(=O)C1CCCN1C(=O)NCc1ccccc1 (stereo unspecified)	-	-	-	-	-	-
COC(=O)C1=C(C)Nc2ccc(C)cc2S1	-	-	-	-	62	-
O=C(CC1CCCCC1)N1CCN(c2ccccn2)CC1	-	62	-	-	54	-
COc1ccc(C(=O)NCCC(C)C)cc1S(=O)(=O)N1CCOCC1	-	-	-	-	-	-
CCn1c(SCC(N)=O)nc2c1c(=O)n(C)c(=O)n2C	-	-	-	-	-	-
CCCn1c(SCC(=O)NC2CCCC(C)C2C)n[nH]c1=O (stereo unspecified)	-	-	-	-	-	-
O=C(O)CSc1nnc(-c2ccccc2)o1	-	-	-	-	-	-
Cc1ccc2oc(-c3ccc(NC(=O)c4cccnc4)cc3)nc2c1	-	63	-	-	-	-
C(=C\CSc1nnnn1-c1ccccc1)/CSc1nnnn1-c1ccccc1	-	-	-	-	-	-
COc1ccc(-c2nc(NC(=O)CSc3nnc(C)s3)ns2)cc1	-	-	-	-	-	-
CN(C)Cc1nc2ccccc2c(=O)n1Cc1nc(-c2cc3ccccc3o2)cs1	-	70	-	-	-	-
SMILES	CYP2C19 act	CYP2C9 inhib	Mac1 fbg inh	CYP2C9 act	CYP2C19 inhib	CD11b adhes enh
CCOc1ccc(-n2c(-c3ccccc3)c[n+]3c2CCCCC3)cc1	.	.	80	.	.	-
Cc1ccc(C)c(N2CCN(c3nnnn3-c3ccccc3)CC2)c1	-	91	-	-	99	-
Cn1ncc(C#N)c1/N=C/N1CCCC1	-	-	-	-	-	-
O=C(CCCSc1nc2ccccc2s1)NCc1ccc2c(c1)OCO2	.	.	-	.	.	-
CSc1nsc(NC(=O)Cc2ccccc2)n1	-	-	-	-	65	-
CCOC(=O)CC1C(=O)NCCN1S(=O)(=O)c1ccc(Cl)cc1Cl (stereo unspecified)	-	-	.	-	-	.
CC(=O)SC(C)CC(=O)Nc1ccccc1 (stereo unspecified)	-	-	-	-	70.8	-
CCN(CC)S(=O)(=O)c1cccc(NC(=O)C2SC(=Nc3ccc(C)cc3C)C(C(=O)NC(C)COC)=C2N)c1 (stereo unspecified)	-	82.8	-	-	-	-
O=C(CSCC(=O)N1CCCCC1)Nc1nc(-c2ccc(Cl)s2)cs1	-	-	83.6	-	57.9	-
COc1ccccc1OCC(=O)Nc1sc2c(c1C(=O)NCC1CCCO1)CCC2 (stereo unspecified)	-	96	-	-	52	-
CCCOc1c(Cl)cc(C(=O)Nc2ccc3c(c2)OCO3)cc1OCC	-	-	-	-	-	-
CCOC(=O)c1cccc(NC(=O)c2cccs2)c1	-	63	-	-	-	-
Cc1ccc(S(=O)(=O)N(CC(=O)N2CCC(C)CC2)Cc2ccccc2F)cc1	-	79	-	-	84	-
CCSc1nc2cc(OC)c(OC)cc2c(=O)n1CC	-	51.8	-	-	-	-
CC1CN(c2cc(=O)n(-c3ccccc3)c(=O)[nH]2)CC(C)O1 (stereo unspecified)	-	-	-	-	-	-
Cc1cccc2cc(CN(Cc3ccc(F)cc3)C(=O)N(C)C)c3nnnn3c12	-	-	-	-	-	-
CCCOC(=O)C1C2C=CC(C2)C1C(=O)OCC(=O)c1ccccc1 (stereo unspecified)	-	74.7	-	-	91.1	-
O=C(CNS(=O)(=O)c1ccc(C(=O)N2CCCCC2)cc1)N1CCCCC1	-	-	-	-	-	-
O=C(O)CCCC(=O)NS(=O)(=O)c1ccc(Cl)cc1	-	-	-	-	-	-
Cc1sc(NC(=O)C(C)C)c(C(=O)Nc2ccccc2)c1C	-	-	.	-	-	.
Cc1cc(C(=O)N2CCN(Cc3ccc4c(c3)OCO4)CC2)cs1	-	59.2	-	-	96.2	-
CC(=O)Nc1ccc(S(=O)(=O)NC(C(=O)O)C2=CCC=CC2)cc1 (stereo unspecified)	-	-	-	-	-	-
COc1ccccc1OCC(=O)NNC(=O)C(=O)N1CCCC1	.	.	-	.	.	-
Cc1ccccc1N1CCN(S(=O)(=O)c2ccc3oc(=O)ccc3c2)CC1	-	80	.	-	-	.
Cn1c(=O)c2c(nc(OCc3ccccc3)n2C)n(C)c1=O	-	-	-	-	-	-
SMILES	CYP2C19 act	CYP2C9 inhib	Mac1 fbg inh	CYP2C9 act	CYP2C19 inhib	CD11b adhes enh
CCOC(=O)c1cccc(NC(=O)c2cc3sccc3n2C)c1	-	92	-	-	96	-
Cc1ccc(-c2ccc(=O)n(CC(=O)N3CCN(c4cc(Cl)ccc4C)CC3)n2)cc1	-	-	-	-	-	-
O=C(Cn1c(=O)n(-c2ccccc2)c(=O)n1CC(=O)N1CCCCC1)N1CCCCC1	-	-	-	-	-	-
CN(CC(=O)NCc1ccccn1)S(=O)(=O)c1ccc(Cl)cc1	-	-	-	-	-	-
CCCCn1c(=O)n(CC(O)c2ccccc2)c(=O)c2c1ncn2C1CCCC1 (stereo unspecified)	-	-	-	-	-	-
CCOC(=O)C1CCN(C(=O)C2CCCCC2)CC1	-	-	-	-	-	-
COc1ccc(N(CC(=O)NC(C)C)S(=O)(=O)c2ccc(NC(C)=O)cc2)cc1	-	93	-	-	88	-
CCc1ccc(OCC(=O)Nc2ncc3c(n2)CC(C)(C)CC3=O)cc1	-	-	-	-	-	-
CC(NS(=O)(=O)c1ccccc1)C(=O)NCc1ccco1 (stereo unspecified)	-	-	-	-	-	-

Screening data: PubChem BioAssay, Sanford-Burnham Center for Chemical Genomics
